# PubChem BioAssay AID1508600 (Functional Genomics Laboratory (NCATS/FGL), 2020)
# The campaign covered roughly 53,000 sequences. About 3,700 (7%) were called active. Only a selection was taken, and actives are over-represented in it overall. Unmarked numbers belong to inactive results.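 How the source made its calls: active means gene knockdowns whose robust z-score for IL-1 alpha signal is at least 2 or at most -2, so actives lie on both sides; inactive means the rest.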
# Assay: Components of the Cytosolic LPS Sensing Pathway: Gene Identification via Genome-wide siRNA Screen;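 further: robust z of the log signal after scaling to non-targeting control siRNA wells of the plate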
# Conditions: RAW264.7 macrophages, IL-1a HTRF, actives lie on both sides, screened at 100 nM (by protocol), cells primed 5 h with Pam3CSK4 first
# Outline: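 RAW264.7; siRNA 100 nM final, RNAiMAX, 48h 37 degrees C; Pam3CSK4 5 h; LipidA + TransIT-TKO 24 h; IL-1a HTRF; CellTiter-Glo viability; robust z vs negative-control median.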
row,Sequence,z-score
1,GGGAAGUGACCAUCAAGAATT against Slc8a3,2.56 (active)
2,GGCUCAGCUCAUGAACGACTT against Acvr2b,-0.00307
3,GCACAUGUGUUUAUACAUUTT against Sfxn3,-0.556
4,CCUGUGGGACUCAAUGUUGTT against 2310039H08Rik,-0.722
5,GCCGUACUUCGUCAAGCUATT against Ung,0.395
6,GCUUUCUUUUGCACUUGAATT against Ctc1,-1.1
7,GGGAGAGCUGCUGUUUUUCTT against Rxfp3,1.46
8,GGAGAUUGGCAUAGAGAAGTT against Myo5b,0.437
9,GGAAAUGUUCUUCAUGUCATT against 1110038F14Rik,-1.95
10,GGUGUAUUGAGCUAAACAUTT against Rnft2,-0.344
11,GGAUCUUUACAUCUCUAACTT against Krtap31-1,1.58
12,CCCUUUUGUUUAGCUGAUCTT against Glrp1,-2.14 (active)
13,CCUACUCUGGUAAAACCUUTT against Immp1l,-0.365
14,GCUCUAAAUGAACAUCUCATT against Snai3,0.322
15,CCAUCCCAUUUAAUGGAUGTT against Olfr1257,1.09
16,GCUUCUGUGGGCAACAGUUTT against Cryba1,0.0577
17,CCUACGCCAAGCAGUAUGATT against Mcm3,0.286
18,CGCAUGUUCAUAGGACUGCTT against Olfr1420,0.453
19,AGGGCACAAAAGGUGACAATT against Rph3al,-0.887
20,GGUUAGAGAUUGUUCUGUUTT against Olfr267,2.02 (active)
21,GGACCAUCUCUUUGAUUGGTT against Olfr424,-1.12
22,GGCAAAAUCUAUUGUCUUCTT against Ran,-2.2 (active)
23,GGUCUUCUUAGCUUUUUUUTT against Plppr1,-0.713

row,Sequence,z-score
1,GGUGGCCAAACAGGAAAAGTT against Fau,0.91
2,CGUGUGUGUCAUGUUACGGTT against Dusp2,-0.901
3,GCUAGAGGAGUUUCUAAACTT against Clu,0.0975
4,CGUGACUCUGCUUUAACUCTT against Col27a1,-2.27 (active)
5,GGUGAGGUUCAAACAUUCUTT against Sdf2,0.0627
6,GCAAGACAAGUUCUACGAUTT against Csad,1.83
7,GGAAACAACCCAAAGAAUCTT against Slc12a8,-0.343
8,GGUUGUUUCACCAAUAGUUTT against Idi1,-0.454
9,GGAGCAUCCCGACUACAAGTT against Sox21,3.54 (active)
10,GCCCAGAGUUACGAGUAUGTT against Aacs,2.23 (active)
11,GGUUAUUUGGAAGUGCUACTT against Esx1,2.81 (active)
12,CCAUUCUCUUUACCUCAAUTT against Rdh12,-0.161
13,GGUGCUAGUGUAUGAAUUATT against Nsun5,2.39 (active)
14,GCACCUUCAGCUAUCUAACTT against Nepn,0.478
15,GGGAAGAAAUAUGUUAGAUTT against Pip4p2,0.92
16,CGUAAACACUCCUAACUUUTT against Hif1a,-0.543
17,GGGCCACUUUCCAAUUCAATT against Tectb,0.817
18,GGGAGAUAUGCAAUGAAUATT against Creb5,-1.34
19,GGUAUAUUGCCAUAUGUAATT against Olfr731,-0.174
20,GGAAGACAUACUGUUGAAATT against Mettl23,-0.147
21,GGUGGUAACCAAUCAUUACTT against Cd200r1,-0.296
22,CCGCUACCUUAAGCACCUATT against Terf2ip,0.231
23,GGCUCUGACCAAGAAUGAUTT against Cpsf1,1.27

row,Sequence,z-score
1,CCUGGUGUUCGUGUACCUGTT against Cdk5r2,3.1 (active)
2,GGUUGAUAAAGGAGCCAUCTT against Mcts1,1.02
3,GACCAGUGACAAGACCAUCTT against Unc45b,0.352
4,CCAAGUAGAUAGGAAUUAUTT against Eps8,2
5,GCUAUGUGAAUUUGUAUGATT against Parp11,0.398
6,GGAUAUCUCGGGUUGAAUUTT against Aurka,-1.38
7,CCGAGUUCGGGUAUCUUGGTT against Grwd1,-0.885
8,CGUGGUCAGCGAGAGAGAATT against Sohlh1,1.19
9,GGAUCAUGAGAAUAUCAUCTT against P4hb,0.816
10,CCUAGUUGAAAAUUGGGAATT against Fuca2,0.354
11,GGGAGAAAAAGGCAUUUUUTT against Them5,0.46
12,GGGUUGACCACUAUUUCUGTT against Olfr1338,-1.06
13,CGGUCAUUUGAAGUAGGAATT against Pwwp3a,0.76
14,GCUCUCCUUGAUCGAGAGATT against Spryd7,-2.65 (active)
15,GGGAUUCAUACUACUUAACTT against Olfr304,1.32
16,GGAGGCUUUUCAGACCAAGTT against 3830406C13Rik,0.334
17,GGCUUUUCUGCCAUUUAUGTT against Sox18,0.23
18,GGGAGAAAUGCAAAUAUUUTT against Mbnl2,-0.37
19,GCUGAAGUGCAAGAACAAATT against Dmd,1.91
20,GGUAUUUGUAAAUUUGAGGTT against Atl1,0.309
21,GGCAAAGAUCUUAUGGAGATT against Csf3r,0.0079
22,GCACAUACAGCUUAACAAATT against Nktr,1.27
23,GCCUUCUUGAACUGAAAGATT against Spc24,-2.04 (active)
